Compound activity from PubChem.
mHTT-CaM PPI inh: mHTT-calmodulin interaction abrogation. P42858. inhibition, % at 15 µM. AlphaScreen His-mHTT/GST-CaM binding, luminescence. 3.6% of 190,000 active. AID 1671202;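 note: 0% = both proteins with DMSO and 100% = one protein alone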
Target sequence (P42858 whole entry, looked up, stated change not applied): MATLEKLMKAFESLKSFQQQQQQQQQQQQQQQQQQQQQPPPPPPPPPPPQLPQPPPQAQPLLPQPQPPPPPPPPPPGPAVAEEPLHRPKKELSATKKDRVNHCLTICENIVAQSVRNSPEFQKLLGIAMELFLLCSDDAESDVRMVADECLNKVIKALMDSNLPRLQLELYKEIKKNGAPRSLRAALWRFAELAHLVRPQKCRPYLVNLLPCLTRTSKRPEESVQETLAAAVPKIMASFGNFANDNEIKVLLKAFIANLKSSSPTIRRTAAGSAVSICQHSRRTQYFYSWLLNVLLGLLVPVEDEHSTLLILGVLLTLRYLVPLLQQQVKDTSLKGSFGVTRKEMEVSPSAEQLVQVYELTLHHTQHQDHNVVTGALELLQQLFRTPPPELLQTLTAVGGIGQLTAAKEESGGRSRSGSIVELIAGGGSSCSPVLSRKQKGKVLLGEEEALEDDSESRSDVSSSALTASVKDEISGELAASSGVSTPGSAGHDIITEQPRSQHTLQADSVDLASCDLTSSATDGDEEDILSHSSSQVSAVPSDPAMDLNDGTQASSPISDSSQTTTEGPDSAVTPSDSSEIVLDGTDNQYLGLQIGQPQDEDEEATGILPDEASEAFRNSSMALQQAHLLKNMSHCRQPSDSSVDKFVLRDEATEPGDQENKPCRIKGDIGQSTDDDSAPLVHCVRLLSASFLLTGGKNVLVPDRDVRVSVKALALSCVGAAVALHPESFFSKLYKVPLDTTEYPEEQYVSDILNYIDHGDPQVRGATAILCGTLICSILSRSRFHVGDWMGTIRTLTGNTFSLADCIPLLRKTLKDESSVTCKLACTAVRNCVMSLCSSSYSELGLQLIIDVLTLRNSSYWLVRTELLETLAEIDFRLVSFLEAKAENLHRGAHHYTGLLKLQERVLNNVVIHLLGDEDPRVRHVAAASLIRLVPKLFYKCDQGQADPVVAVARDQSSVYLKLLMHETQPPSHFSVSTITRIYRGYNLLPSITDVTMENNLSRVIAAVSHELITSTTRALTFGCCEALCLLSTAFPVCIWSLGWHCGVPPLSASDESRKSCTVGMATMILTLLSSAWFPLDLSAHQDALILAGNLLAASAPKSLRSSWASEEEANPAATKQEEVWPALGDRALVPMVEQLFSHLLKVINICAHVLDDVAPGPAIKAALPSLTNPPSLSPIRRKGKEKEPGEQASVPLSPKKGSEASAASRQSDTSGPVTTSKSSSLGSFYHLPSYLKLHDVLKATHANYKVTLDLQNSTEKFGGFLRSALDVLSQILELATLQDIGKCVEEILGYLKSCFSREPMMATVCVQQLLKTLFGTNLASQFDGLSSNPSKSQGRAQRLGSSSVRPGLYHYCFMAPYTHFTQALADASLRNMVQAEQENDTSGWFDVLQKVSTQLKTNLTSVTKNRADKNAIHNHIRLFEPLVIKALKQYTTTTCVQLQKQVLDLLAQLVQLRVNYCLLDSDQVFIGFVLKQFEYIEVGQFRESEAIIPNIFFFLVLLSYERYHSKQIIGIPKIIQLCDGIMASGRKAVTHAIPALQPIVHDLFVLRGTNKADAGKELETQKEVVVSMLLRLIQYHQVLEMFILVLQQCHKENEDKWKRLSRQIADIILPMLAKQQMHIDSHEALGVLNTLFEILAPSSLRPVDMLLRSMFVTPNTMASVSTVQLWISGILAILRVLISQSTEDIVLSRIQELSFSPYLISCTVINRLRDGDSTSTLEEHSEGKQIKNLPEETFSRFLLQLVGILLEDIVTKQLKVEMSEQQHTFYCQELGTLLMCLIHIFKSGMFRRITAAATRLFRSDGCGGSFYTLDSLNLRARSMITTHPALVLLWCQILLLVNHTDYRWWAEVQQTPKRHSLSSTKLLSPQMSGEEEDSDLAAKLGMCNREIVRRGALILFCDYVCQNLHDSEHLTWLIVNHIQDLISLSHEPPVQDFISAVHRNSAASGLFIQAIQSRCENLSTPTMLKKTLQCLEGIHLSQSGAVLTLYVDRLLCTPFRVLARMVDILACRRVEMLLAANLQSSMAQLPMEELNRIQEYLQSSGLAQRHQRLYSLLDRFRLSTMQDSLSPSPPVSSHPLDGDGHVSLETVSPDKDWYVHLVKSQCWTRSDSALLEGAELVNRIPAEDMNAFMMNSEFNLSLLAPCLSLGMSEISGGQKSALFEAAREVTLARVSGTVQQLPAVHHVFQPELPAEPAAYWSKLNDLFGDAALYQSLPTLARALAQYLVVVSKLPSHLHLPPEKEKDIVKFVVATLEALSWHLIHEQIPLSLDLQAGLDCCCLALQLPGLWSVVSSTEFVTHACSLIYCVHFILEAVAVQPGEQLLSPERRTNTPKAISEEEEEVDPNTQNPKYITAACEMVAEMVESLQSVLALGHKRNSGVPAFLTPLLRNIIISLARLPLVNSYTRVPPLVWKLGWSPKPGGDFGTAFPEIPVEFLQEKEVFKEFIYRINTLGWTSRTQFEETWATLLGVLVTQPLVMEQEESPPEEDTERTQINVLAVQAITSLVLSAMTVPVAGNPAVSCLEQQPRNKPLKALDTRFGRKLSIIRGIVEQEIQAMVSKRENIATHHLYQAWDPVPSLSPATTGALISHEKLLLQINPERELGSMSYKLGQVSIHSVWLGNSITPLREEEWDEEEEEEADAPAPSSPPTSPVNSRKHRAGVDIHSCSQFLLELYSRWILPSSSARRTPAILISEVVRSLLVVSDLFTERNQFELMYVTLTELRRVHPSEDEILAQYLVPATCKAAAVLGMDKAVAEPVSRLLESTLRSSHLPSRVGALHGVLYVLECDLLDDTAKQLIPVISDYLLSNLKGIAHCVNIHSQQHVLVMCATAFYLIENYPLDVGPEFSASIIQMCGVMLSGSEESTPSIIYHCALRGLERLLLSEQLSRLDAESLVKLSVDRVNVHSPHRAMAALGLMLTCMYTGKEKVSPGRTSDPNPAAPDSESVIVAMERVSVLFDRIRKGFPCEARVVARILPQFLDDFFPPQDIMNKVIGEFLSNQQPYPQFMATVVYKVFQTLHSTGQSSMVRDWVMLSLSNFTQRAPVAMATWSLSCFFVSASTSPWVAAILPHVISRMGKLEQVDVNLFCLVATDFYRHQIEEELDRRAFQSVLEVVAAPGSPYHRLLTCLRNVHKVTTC
Pf apPOL block: Pf-apPOL DNA polymerase inhibition; Recombinant Pf-apPOL, molecular beacon fluorescence, 1.5 h; inhibition, % at 10 µM; 0.25% of 210,000 active; AID 1794808
* = called active by the depositor; i = inactive; nt = no result shown; ! = not active in a repeat. A selection: hits, their analogues and other compounds. The true share with any hit is near 3.6%. Cut-off read from the data, not from the text of the source: active = inhibition above about 50%; inactive = the rest.

SMILES	mHTT-CaM PPI inh	Pf apPOL block
O=C1OC(c2cccc(F)c2)=N/C1=C\c1ccccc1I	6.0	19.7
COc1ccccc1CN1CCc2nc(Nc3ccc(F)cc3F)ncc2C1	22.4	-3.3
Cc1cc(NS(=O)(=O)c2ccc(Nc3nc(-c4c(C)nc5ncccn45)cs3)cc2)no1	22.0	-2.0
COc1cc(C=Nc2ccc(C)c(C)c2)ccc1O	19.0	2.9
O=[N+]([O-])c1ccccc1NC1OC(CO)C(O)C1O (stereo not drawn)	-4.4	26.5
O=C(NC1CCCCC1)NC1(C(F)(F)F)Oc2ccccc2O1	-1.0	-2.5
O=C(CCCOc1ccc(Cl)cc1Cl)NC1=NN(c2ccccc2)C(=O)C1	13.0	-7.6
COc1ccc(OC)c(Nc2nc(-c3c(C)nc4ncccn34)cs2)c1	81.5*	-7.3
Cc1ccc(SCC(=O)Nc2ccc3scnc3c2)cc1	-7.8	-2.7
O=C(Nc1cccc(F)c1)c1cc(S(=O)(=O)N2CCCC2)c(Cl)cc1Cl	-3.0	-4.6
O=C1NN(c2ccc(Br)cc2)C(=O)/C1=C/c1ccc([N+](=O)[O-])o1	97.0*	4.9
Ic1ccc2c(c1)C1C=CCC1C(c1ccncc1)N2 (stereo not drawn)	95.0*	5.8
Cc1ccc(OCC(O)Cn2cnc3ccccc32)cc1 (stereo not drawn)	6.0	8.8
CCc1ccc(S(=O)(=O)Nc2ccccc2OC)cc1	-25.4	1.7
O=C(O)c1ccccc1N=Cc1nc(-c2ccccc2F)oc1O	9.0	96.2*
COc1ccc(NC(=O)c2ccc(-c3ccc([N+](=O)[O-])cc3OC)o2)cc1Cl	41.7	-6.6
Cc1nc2c(C(=O)NCCc3ccccc3)c[nH]n2c(=O)c1Cc1ccccc1F	29.0	-5.3
COc1ccc(N=C2SC(C(=O)N3CCN(c4ccc(F)cc4)CC3)CC(=O)N2C)cc1 (stereo not drawn)	51.0*	-8.3
CCOc1ccc(-c2cccc(NC(=O)c3ccc(F)cc3F)c2)nn1	-0.7	1.9
O=C(NCc1ccc(F)cc1)c1ccc(SCCN2CCCCC2)nc1	-5.9	-8.1
O=C(Cc1nnc(-c2ccsc2)o1)Nc1ccccc1F	-8.5	-4.2
O=C(Nc1c2c(nn1-c1ccc([N+](=O)[O-])cc1)CSC2)c1cccc(C(F)(F)F)c1	57.0*	5.8
Cc1ccc2[nH]cc(CCN3CC(C(=O)Nc4cccc(Cl)c4C)CC3=O)c2c1 (stereo not drawn)	55.5*	-2.4
Cc1ccc(C(=O)N2CCC(c3nc(C(=O)N4CCCC4)c(C)o3)CC2)cc1C	40.3	-0.1
CCC(Sc1nc2n[nH]c(C)c2c(=N)n1-c1ccc(C)cc1)C(=O)N1CCCC1 (stereo not drawn)	54.0*	-2.0
SMILES	mHTT-CaM PPI inh	Pf apPOL block
CN1C(=O)/C(=N\OC(=O)c2ccccc2Br)c2ccccc21	i	1.5
CCc1cc(-c2[nH]ncc2-c2ccccc2)c(O)cc1OC	100.0*	-2.3
Cn1nc(C(=O)NCc2ccc(F)cc2)c2c1CCN(C(=O)c1cccc(F)c1)C2	-3.1	-7.7
CCCNC1=C(N2CCCCC2)C(=O)c2ccccc2C1=O	9.7	-0.5
O=C(NCCc1ccccc1)C1CCN(Cc2ccccc2)CC1	-0.7	9.3
O=C(NCCc1csc(-c2ccccc2)n1)C1CSCN1C(=O)C1CCC1 (stereo not drawn)	3.0	-2.3
Cc1c(C)n(CC(O)CNc2ccc(Br)cc2)c2ccccc12 (stereo not drawn)	100.0*	6.0
Cc1ccc2c(C(=O)NCc3ccccc3C)cc(NC(=O)C(C)C)cc2n1	54.5*	3.4
CC1C(=O)N(Cc2cn(Cc3ccco3)nn2)CCS(=O)(=O)N1Cc1ccc(-c2ccccc2Cl)cc1 (stereo not drawn)	76.8*	-2.8
COc1ccc(Cc2nc(-c3ccc([N+](=O)[O-])cc3)no2)cc1	9.0	-5.4
CN1CCN(c2ccc([N+](=O)[O-])c(Sc3cccc4cccnc34)c2)CC1	35.4	-1.3
CC(/C=C/c1ccc(F)cc1)=C\C(=O)O	-0.6	-4.1
O=C(c1cccc(Cl)c1)N1CC(C(=O)N2CCOCC2)C(c2ccccc2)C1 (stereo not drawn)	7.2	3.4
O=C(O)CCC(=O)Nc1nc2n(n1)C(c1ccccc1)C=C(c1ccccc1)N2 (stereo not drawn)	18.0	0.1
COc1ccc(C(=O)N2CCN(c3ccc([N+](=O)[O-])c(NCc4ccccc4)c3)CC2)cc1	33.8	6.1
Cc1ccc(-c2noc(-c3ccc(NCCN4CCC(C)CC4)nc3)n2)cc1	2.0	6.4
COc1ccc(NC(=S)NN=Cc2cccnc2)cc1	nt	-6.8
CCN(CC)c1ccc(C2C(C(=O)Nc3ccccn3)=C(C)NC3=C2C(=O)CCC3)cc1 (stereo not drawn)	15.0	-2.4
O=C(Nc1cc(C(F)(F)F)ccc1Cl)c1ccccc1Br	-16.0	-0.9
CS(=O)(=O)N1CC(c2nc(-c3cccnc3)no2)C2(CCOCC2)C1 (stereo not drawn)	-3.4	-8.1
CCOc1cccc2c1OC(c1ccc(OC)cc1)N1N=C(c3ccc(C)o3)CC21 (stereo not drawn)	81.0*	-14.5
Cc1ccc(C=C2Oc3cc(OC(=O)c4ccc5c(c4)OCO5)ccc3C2=O)o1	7.3	-0.1
O=C1C2C(c3cccc(/C=C/c4ccccc4)c3)CC=CC2C(c2ccc3ccccc3c2)N1Cc1ccccc1 (stereo not drawn)	-5.7	-5.1
Cc1oc(C2CCN(C(=O)c3ccc(F)c(F)c3)CC2)nc1C(=O)N1CCCC1	-9.4	-2.1
Cc1cc2c(=O)n(C(C)C(=O)N3CCN(c4cccc(Cl)c4)CC3)ccc2o1 (stereo not drawn)	97.2*	1.3
SMILES	mHTT-CaM PPI inh	Pf apPOL block
COc1ccc(CCNC(=O)CSc2nnc(-c3ccncc3)o2)cc1OC	-5.6	1.7
Cc1ccc(CNC(=O)c2ccc3c(c2)Sc2ncccc2C(=O)N3C)cc1	-4.9	-4.6
CCOc1ccccc1NC(=O)c1c(NCc2sccc2C)sc2c1CCC2	41.0	-16.6
CCC(C)NC(=O)c1cnn2c(C)c(Cc3cccc(Br)c3)c(C)nc12 (stereo not drawn)	74.0*	-3.6
CN1CCN(c2ncncc2N2CCC(C(=O)NCc3ccc(Cl)cc3)CC2)CC1	97.7*	-3.1
O=C(C1CCN(CC2CCCCC2)CC1)N1CCN(C/C=C/c2ccccc2)CC1	27.5	-1.0
CCCn1cc2c3c(cccc31)CN(C(=O)c1ccsc1)CC2	39.2	5.4
O=C(NC(Nc1ccc([N+](=O)[O-])cc1)C(Cl)(Cl)Cl)c1cccc([N+](=O)[O-])c1 (stereo not drawn)	98.0*	-0.9
CC(=O)N1CCN(Cc2cnoc2-c2ccccc2)CC1	1.2	-5.8
Cc1cccc(N=C2C(=O)Nc3ccc(Br)cc32)c1C	66.0*	0.2
CCCc1noc(-c2cccnc2N2CCCN(C(=O)c3cccs3)CC2)n1	-7.6	4.1
Cc1ccccc1CNC1=NCCNC12CCOCC2	-1.8	0.1
Cc1ccc(-c2c(C(=O)Nc3ccc4c(c3)OCO4)oc(=O)c3ccccc23)cc1	1.0	-2.0
COCCn1c(CC2CCN(C(=O)c3cccc(OC)c3)C2)nc2cccnc21 (stereo not drawn)	-0.6	-5.4
COc1ccc(C2C(C(=O)N(C)c3ccc(Cl)cc3)CC(=O)N2c2ccc(OC)cc2)cc1 (stereo not drawn)	87.0*	-1.7
Cc1oc(C2CCN(C(=O)c3ccc(N(C)C)cc3)CC2)nc1C(=O)N1CCCCC1	8.2	-2.4
